In the first test the target is T1, ELK3 (Homo sapiens, UniProt P41970 1-407).
T1 sequence: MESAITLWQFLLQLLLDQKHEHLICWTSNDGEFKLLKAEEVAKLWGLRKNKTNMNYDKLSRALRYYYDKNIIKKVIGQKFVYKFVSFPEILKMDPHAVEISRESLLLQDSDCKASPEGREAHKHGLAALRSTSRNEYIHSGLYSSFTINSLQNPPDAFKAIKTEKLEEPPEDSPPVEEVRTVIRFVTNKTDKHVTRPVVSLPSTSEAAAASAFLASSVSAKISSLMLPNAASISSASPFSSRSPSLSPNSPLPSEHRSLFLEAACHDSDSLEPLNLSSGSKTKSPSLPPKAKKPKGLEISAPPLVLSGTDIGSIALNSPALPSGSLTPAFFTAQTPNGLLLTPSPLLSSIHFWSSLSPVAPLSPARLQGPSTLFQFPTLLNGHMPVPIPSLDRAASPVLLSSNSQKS
As to the kind of experiment: DAPPL (digital affinity profiling via proximity ligation, sequencing); 10 mM Tris-HCl pH 7.5, 50 mM NaCl, 1 mM DTT, 4% glycerol, room temperature, 30 min; GST-TFs on glutathione beads, 16-mer random dsDNA library, 0.1% formaldehyde crosslink after washing; high values mean tight binding. To be noted: protein: recombinant; tags: N-terminal GST; dsDNA, one strand shown. The essentials: (§1)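 In yeast, human transcription factors were expressed with a GST fusion, then pulled down on glutathione beads and given DNA barcodes. Pooled with a tag-only sample, they were exposed to 200 nmole of a 16-mer random double-stranded DNA library (Tris/NaCl/DTT/glycerol buffer, room temperature, 30 min), washed, crosslinked with 0.1% formaldehyde, proximity-ligated using BsaI/T4 ligase for 1 h at 37 °C, PCR-amplified and read on an Illumina NextSeq500. Each hexamer's frequency of reads for a factor, divided by the matching frequency for the tag-only sample, gives the binding signal.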
On to GGTTAC, for which the binding signal is 1.04 fold enrichment (6-mer frequency, TF over GST control).

Take CGCGCA: the binding signal was 1.01 fold enrichment (6-mer frequency, TF over GST control). Same read-out and setting: the value for CCACGT was 1.05 fold enrichment (6-mer frequency, TF over GST control); that for ACGAGC was 1.03 fold enrichment (6-mer frequency, TF over GST control). Same read-out and setting: the value for TGCAGG was 1.03 fold enrichment (6-mer frequency, TF over GST control); that for GTGGTT was 1.01 fold enrichment (6-mer frequency, TF over GST control).

For the sequence AGTAGC, the binding signal is 1.05 fold enrichment (6-mer frequency, TF over GST control).

The next test addresses T2, FEV (Homo sapiens, UniProt Q99581 1-238).
T2 sequence: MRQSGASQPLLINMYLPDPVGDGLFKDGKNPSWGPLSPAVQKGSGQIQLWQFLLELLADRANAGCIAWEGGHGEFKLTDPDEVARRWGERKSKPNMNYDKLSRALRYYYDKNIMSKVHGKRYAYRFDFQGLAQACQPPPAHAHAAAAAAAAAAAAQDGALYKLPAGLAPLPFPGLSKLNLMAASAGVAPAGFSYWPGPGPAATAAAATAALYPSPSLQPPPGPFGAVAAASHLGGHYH
The test is described as above. As to conditions: protein: recombinant; tags: N-terminal GST; dsDNA, one strand shown. The procedure, abridged: as §1
With GGCGTT, the binding signal is 1.01 fold enrichment (6-mer frequency, TF over GST control). The same measure, in the same setting: the value for GGTTAC was 1 fold enrichment (6-mer frequency, TF over GST control); that for GCGACA was 1.02 fold enrichment (6-mer frequency, TF over GST control). On the same count and under the same terms, with AGTAGC the figure was 1.04 fold enrichment (6-mer frequency, TF over GST control).

For another test, the target named is T3, SPIC (Homo sapiens, UniProt Q8N5J4 1-248).
T3 sequence: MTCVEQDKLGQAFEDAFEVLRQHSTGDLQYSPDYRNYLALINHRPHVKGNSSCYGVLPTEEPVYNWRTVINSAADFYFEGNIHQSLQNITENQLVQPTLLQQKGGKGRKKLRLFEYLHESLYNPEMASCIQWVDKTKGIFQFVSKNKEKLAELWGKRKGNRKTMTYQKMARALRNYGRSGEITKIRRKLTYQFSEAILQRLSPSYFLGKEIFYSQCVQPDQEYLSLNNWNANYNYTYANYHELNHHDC
Described as above. To be noted: protein: recombinant; tags: N-terminal GST; dsDNA, one strand shown. The procedure, abridged: as §1
On to AAGGCC, for which the binding signal is 1.06 fold enrichment (6-mer frequency, TF over GST control). As to AGTTTG, the binding signal was 1.06 fold enrichment (6-mer frequency, TF over GST control). Still for that read-out and setting: with GTGCCG the figure was 1.03 fold enrichment (6-mer frequency, TF over GST control).

TAAGGC: the binding signal was 1.02 fold enrichment (6-mer frequency, TF over GST control). On the same count and under the same terms, the value for CGCTGT was 1.1 fold enrichment (6-mer frequency, TF over GST control). On the same count and under the same terms, the value for AGGTCC was 1.2 fold enrichment (6-mer frequency, TF over GST control); that for GGCGTT was 1.08 fold enrichment (6-mer frequency, TF over GST control). For the sequence AGGGAA, the binding signal was 1.01 fold enrichment (6-mer frequency, TF over GST control). On the same count and under the same terms, with AGATGG the figure was 1.1 fold enrichment (6-mer frequency, TF over GST control); with GATCAC, 1.01 fold enrichment (6-mer frequency, TF over GST control); with GTGATG, 1.01 fold enrichment (6-mer frequency, TF over GST control). Still for that read-out and setting: the value for CACTGA was 1.06 fold enrichment (6-mer frequency, TF over GST control). The same measure, in the same setting: the value for CGGGTT was 1 fold enrichment (6-mer frequency, TF over GST control); that for GGTTAC was 1.05 fold enrichment (6-mer frequency, TF over GST control); that for TGGCGC was 1.1 fold enrichment (6-mer frequency, TF over GST control). For CAGCAC, the binding signal was 1.11 fold enrichment (6-mer frequency, TF over GST control).

Turning to CGACAG, the binding signal is 1.01 fold enrichment (6-mer frequency, TF over GST control). On the same count and under the same terms, with AGCACG the figure was 1.02 fold enrichment (6-mer frequency, TF over GST control). GTACAG: the binding signal was 1.02 fold enrichment (6-mer frequency, TF over GST control). On the same count and under the same terms, with CGCGCA the figure was 1.01 fold enrichment (6-mer frequency, TF over GST control).

Consider AGGTGT, for which the binding signal was 1.02 fold enrichment (6-mer frequency, TF over GST control). With CACGGC, the binding signal was 1.03 fold enrichment (6-mer frequency, TF over GST control). Still for that read-out and setting: the value for CCACGT was 1.09 fold enrichment (6-mer frequency, TF over GST control); that for GTAGTA was 1 fold enrichment (6-mer frequency, TF over GST control).

In the case of AGCATG, the binding signal was 1.07 fold enrichment (6-mer frequency, TF over GST control).

As to CGCAAT, the binding signal is 1.01 fold enrichment (6-mer frequency, TF over GST control).

Consider ACGAGC, for which the binding signal was 1.06 fold enrichment (6-mer frequency, TF over GST control).

CGTCAT: the binding signal was 1.05 fold enrichment (6-mer frequency, TF over GST control). The same measure, in the same setting: with ATGAGG the figure was 1.06 fold enrichment (6-mer frequency, TF over GST control); with GCGACA, 1.03 fold enrichment (6-mer frequency, TF over GST control). Still for that read-out and setting: with TGCAGG the figure was 1.01 fold enrichment (6-mer frequency, TF over GST control). Same read-out and setting: with GCCATC the figure was 1.17 fold enrichment (6-mer frequency, TF over GST control). Consider AGATAC, for which the binding signal is 1.05 fold enrichment (6-mer frequency, TF over GST control). Still for that read-out and setting: with GTTCGT the figure was 1.12 fold enrichment (6-mer frequency, TF over GST control); with GTGGTT, 1.01 fold enrichment (6-mer frequency, TF over GST control). Still for that read-out and setting: with ATAGTC the figure was 1.1 fold enrichment (6-mer frequency, TF over GST control); with AGTAGC, 1.04 fold enrichment (6-mer frequency, TF over GST control); with GACATG, 1.1 fold enrichment (6-mer frequency, TF over GST control).
